Among the data in PubChem BioAssay (NCI) are growth values, retold here.

Among the test systems are HCT-15 colon; HT29 colon; SNB-75 CNS; SNB-19 CNS; U251 CNS; PC-3 prostate; SK-MEL-5 melanoma; UACC-62 melanoma; LOX IMVI melanoma; SK-MEL-28 melanoma; SK-MEL-2 melanoma; EKVX NSCLC; SN12C renal; UO-31 renal; TK-10 renal; ACHN renal; CAKI-1 renal; A498 renal; CCRF-CEM leukemia; MOLT-4 leukemia.
Test in all cases: NCI-60 one-dose screen, 48 h (100 = growth as untreated, 0 = no growth, -100 = all killed)
Holding throughout (settings): 10 µM unless noted

This is part of a sample that, as a whole, favours compounds with a hit. Of some 83,000 tested, about 20% had one in any assay.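 Step 1: grow cells in 96-well plates. Step 2: add test compound at a single concentration. Step 3: incubate 48 h. Step 4: record percent growth.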 A number with no mark means an inactive call. Activity calls are given as the source filed them. How the source made its calls: active means growth percent below 10; inactive means the rest.

Take `CC1=C(SCC(=O)OCCCCCC(C)C)C(=O)c2ccccc2C1=O`: the growth is 89.3% with HCT-15 colon; 106% in the assay with HT29 colon; 91.1% with SNB-75 CNS; 91.1% with SNB-19 CNS; 92% with U251 CNS; 68.8% in the assay on PC-3 prostate. Besides, the growth with SK-MEL-5 melanoma was 91.8%; with UACC-62 melanoma, 86.2%; in the assay with LOX IMVI melanoma it was 93.2%; in the assay on SK-MEL-28 melanoma it was 110%; with SK-MEL-2 melanoma, 99.1%; in the assay on EKVX NSCLC, 82.5%. In addition, the growth was 83% in the assay with SN12C renal; 62.9% in the assay with UO-31 renal; 133% in the assay on TK-10 renal; 85.7% in the assay with ACHN renal; 80.3% in the assay with CAKI-1 renal; 107% with A498 renal. The values for the growth in the assay on CCRF-CEM leukemia and with MOLT-4 leukemia were 91.3% and 79.4%, respectively.
Consider `CCCCCc1ccc(S(=O)(=O)Nc2cc(-c3csc(N)n3)ccc2OC)cc1`, for which the growth in the assay on HCT-15 colon was 81.8%; with HT29 colon, 114%; in the assay on SNB-75 CNS it was 103%; in the assay on SNB-19 CNS, 91.3%; in the assay with U251 CNS, 95.8%; with PC-3 prostate, 90.8%. Besides, the growth was 84.8% in the assay on SK-MEL-5 melanoma; 75.9% in the assay on UACC-62 melanoma; 107% in the assay with LOX IMVI melanoma; 111% with SK-MEL-28 melanoma; 112% with SK-MEL-2 melanoma; 86.4% in the assay on EKVX NSCLC. The growth in the assay with SN12C renal is 89.2%; in the assay on UO-31 renal it was 53.5%; in the assay on TK-10 renal it was 113%; with ACHN renal it was 98%; with CAKI-1 renal, 88.4%; with A498 renal it was 96.6%. Moreover, the growth in the assay with CCRF-CEM leukemia is 57.4%; with MOLT-4 leukemia, 78.6%.
For `Cc1ccc(C(=O)CSc2nnc(-c3ccc(-c4ccc(Cl)cc4)nc3C)o2)cc1`, the growth is 102% with HCT-15 colon; 104% in the assay on HT29 colon; 90.7% in the assay on SNB-75 CNS; 99.3% in the assay on SNB-19 CNS; 104% with U251 CNS; 94.6% in the assay on PC-3 prostate. Also, the growth in the assay on SK-MEL-5 melanoma is 95%; in the assay with UACC-62 melanoma it was 84.8%; with LOX IMVI melanoma, 95.3%; in the assay on SK-MEL-28 melanoma, 99.9%; in the assay with SK-MEL-2 melanoma, 112%; with EKVX NSCLC it was 68.6%. In addition, the growth in the assay with SN12C renal is 99.7%; in the assay with UO-31 renal, 93.9%; in the assay on TK-10 renal, 191%; in the assay with ACHN renal, 95.4%; with CAKI-1 renal, 95.8%; with A498 renal, 98.2%. Further, the growth is 108% in the assay on CCRF-CEM leukemia and 103% in the assay with MOLT-4 leukemia.
`CC(=C(c1ccc(OCCN2CCCC2)cc1)c1ccc(OCCN2CCCC2)cc1)c1ccc(Cl)cc1`: the growth with HCT-15 colon was -73% (active); with HT29 colon, -59.2% (active); in the assay with SNB-75 CNS, 45.8%; in the assay with SNB-19 CNS it was -48.8% (active); with U251 CNS it was -75.1% (active); in the assay with PC-3 prostate, -26.9% (active). The growth was -94.9% (active) in the assay on SK-MEL-5 melanoma; -64.7% (active) in the assay with UACC-62 melanoma; -86.5% (active) in the assay on LOX IMVI melanoma; -82.5% (active) with SK-MEL-28 melanoma; -2.54% (active) in the assay with SK-MEL-2 melanoma; 37.3% in the assay on EKVX NSCLC. Also, the growth is 47.9% in the assay with SN12C renal; -74% (active) with UO-31 renal; 78.6% in the assay with TK-10 renal; -72.5% (active) in the assay with ACHN renal; 26.8% in the assay with CAKI-1 renal; 86.5% in the assay with A498 renal. The growth is -48.6% (active) in the assay on CCRF-CEM leukemia and -43% (active) in the assay with MOLT-4 leukemia.
Consider `O=C(N/N=C/c1cc2ccccc2nc1Cl)c1cc(-c2nc3ccccc3[nH]2)nc2ccccc12`, for which the growth in the assay on HCT-15 colon is 82.9%; with HT29 colon it was 90.3%; in the assay with SNB-75 CNS it was 83.2%; in the assay with SNB-19 CNS it was 95.3%; in the assay on U251 CNS, 92.2%; in the assay with PC-3 prostate, 81.6%. In addition, the growth in the assay on SK-MEL-5 melanoma was 81.9%; in the assay on UACC-62 melanoma it was 75.1%; in the assay on LOX IMVI melanoma, 88.9%; with SK-MEL-28 melanoma, 99.2%; in the assay on SK-MEL-2 melanoma it was 82.8%; in the assay with EKVX NSCLC it was 93.5%. For the same compound, the growth in the assay on SN12C renal was 99.9%; in the assay on UO-31 renal it was 70.7%; with TK-10 renal, 91.7%; with ACHN renal, 89%; with CAKI-1 renal, 71.6%; in the assay on A498 renal it was 54.6%. The growth in the assay on CCRF-CEM leukemia was 87.8%; in the assay with MOLT-4 leukemia it was 82.2%.
Regarding `COc1ccc(Cn2cc(C#N)c(N)c2C(C)=O)cc1`, the growth was 98.5% with HCT-15 colon; 112% in the assay with HT29 colon; 84.5% in the assay on SNB-75 CNS; 85.8% with SNB-19 CNS; 109% in the assay on U251 CNS; 105% with PC-3 prostate. For the same compound, the growth in the assay with SK-MEL-5 melanoma was 100%; with UACC-62 melanoma, 87.1%; with LOX IMVI melanoma, 98.6%; in the assay on SK-MEL-28 melanoma, 109%; in the assay with SK-MEL-2 melanoma it was 106%; in the assay on EKVX NSCLC, 104%. The growth with SN12C renal was 89.8%; with UO-31 renal, 95.9%; with TK-10 renal, 99.8%; with ACHN renal, 103%; in the assay on CAKI-1 renal, 93.6%; with A498 renal it was 83.9%. The growth is 94.7% in the assay with CCRF-CEM leukemia and 101% with MOLT-4 leukemia.
Turning to `CN1CCN(CC#CCn2c3c(c4ccccc42)C[C@]2(C)[C@H]4CC=C5[C@@H]6CC(C)(C)CC[C@]6(C(=O)N6CCOCC6)CC[C@@]5(C)[C@]4(C)CC[C@H]2C3(C)C)CC1`, the growth in the assay with HCT-15 colon is 28.4%; in the assay with HT29 colon it was 12.3%; in the assay on SNB-75 CNS it was 88.9%; in the assay on SNB-19 CNS it was 83%; with U251 CNS, 43.4%; with PC-3 prostate, 56.7%. The growth was 95.7% in the assay with SK-MEL-5 melanoma; 103% in the assay with UACC-62 melanoma; -46.1% (active) in the assay on LOX IMVI melanoma; 92.1% with SK-MEL-28 melanoma; 119% in the assay with SK-MEL-2 melanoma; 75.2% with EKVX NSCLC. Also, the growth is 81.1% with SN12C renal; 56.5% with UO-31 renal; 135% in the assay with TK-10 renal; 93% with ACHN renal; 64.5% in the assay with CAKI-1 renal; 92.4% with A498 renal. Moreover, the growth is 35% with CCRF-CEM leukemia and 33.9% with MOLT-4 leukemia.
With `CC1=C(C)C(=O)C(Nc2ccc(C)cc2)=C(Br)C1=O`, the growth in the assay with HCT-15 colon was 95.9%; with HT29 colon, 108%; with SNB-75 CNS it was 89%; in the assay with SNB-19 CNS, 101%; with U251 CNS it was 104%; in the assay on PC-3 prostate, 87.8%. The growth is 94% in the assay on SK-MEL-5 melanoma; 92.2% in the assay on UACC-62 melanoma; 29.9% in the assay with LOX IMVI melanoma; 112% in the assay on SK-MEL-28 melanoma; 111% in the assay with SK-MEL-2 melanoma; 79.3% in the assay on EKVX NSCLC. Further, the growth in the assay on SN12C renal is 98.9%; with UO-31 renal, 87.5%; in the assay on TK-10 renal, 145%; in the assay on ACHN renal, 102%; in the assay on CAKI-1 renal, 106%; with A498 renal, 97.2%. Moreover, the figures for the growth in the assay on CCRF-CEM leukemia and with MOLT-4 leukemia were 17.9% and -30.6% (active), respectively.
